Compounds with a hit are over-represented: about 3.2% of the library has one in this group of screens.
ERa SRC1 inh: blocks coactivator binding to human estrogen receptor alpha | P03372 | TR-FRET ER-alpha LBD / SRC-1 peptide, estradiol-bound | inhibition, % at 25.6 µM | 86,000 tested, 1.7% active | AID 629; in the data active = inhibition above about 50%;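 note: 0% = receptor plus peptide control and 100% = peptide only without receptor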
Target sequence (P03372 whole entry, looked up, the tested form may be a part): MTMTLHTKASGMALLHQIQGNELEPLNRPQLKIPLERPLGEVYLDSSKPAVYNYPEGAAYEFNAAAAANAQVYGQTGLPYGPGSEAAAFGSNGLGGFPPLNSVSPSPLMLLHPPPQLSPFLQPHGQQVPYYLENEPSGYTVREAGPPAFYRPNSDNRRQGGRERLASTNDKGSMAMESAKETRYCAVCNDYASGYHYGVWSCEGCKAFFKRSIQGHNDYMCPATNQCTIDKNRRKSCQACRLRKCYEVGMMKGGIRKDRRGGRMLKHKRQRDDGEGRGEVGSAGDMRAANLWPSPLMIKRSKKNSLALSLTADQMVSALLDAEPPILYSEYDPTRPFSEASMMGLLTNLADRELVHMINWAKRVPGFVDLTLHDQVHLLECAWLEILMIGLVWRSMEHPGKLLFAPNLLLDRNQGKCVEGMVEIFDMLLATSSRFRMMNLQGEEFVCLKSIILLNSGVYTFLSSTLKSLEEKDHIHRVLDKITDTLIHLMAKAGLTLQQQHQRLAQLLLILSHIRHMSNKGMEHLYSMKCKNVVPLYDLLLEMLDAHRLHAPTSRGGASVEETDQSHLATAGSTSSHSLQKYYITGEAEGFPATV
ERa SRC1 pot: ER-alpha (human) coactivator binding potentiation. P03372. TR-FRET ERalpha-LBD/SRC-Cy5 coactivator binding, 2 h; 100 = basal binding, no effect. coactivator binding (% of control), % at 25.6 µM. 86,000 tested, 1.3% active. AID 639; in the data active = activity above about 200%;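 note: binding measured in presence of low estradiol as agonist stimulus; 0% = peptide alone without receptor and 100% = receptor with peptide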
MT1-MMP txn act: MT1-MMP promoter transcription activation | activation factor at 10 µM | HT1080 MT1-MMP promoter luciferase reporter, luminescence, overnight; active compounds read high | 86,000 tested, 0.16% active | AID 750;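 active = activation factor of at least 2 for MT1-MMP transcription at 10 µM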
Calb biofilm kill: kills Candida albicans biofilms. inhibition, % at 6 µM. 85,000 tested, 0.14% active. C. albicans biofilm + clotrimazole, Alamar Blue;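 active = inhibition above 20%; inactive = inhibition below 20%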;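 note: preformed 24 hr biofilms exposed to compound for 48 hr; 0% = biofilm without compound and 100% = blank killed by clotrimazole plus chlorhexidine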
EphB4 antag: blocks human EphB4 binding to ephrin-B2; 97,000 tested, 0.15% active; EphB4 LBD / TNYL-RAW-Alexa532 peptide, fluorescence polarization; P54760; inhibition, % at 7 µM;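 active = inhibition above the screen-wide mean inhibition plus 3 SD, cut at about 15% in these data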;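 note: 0% = DMSO wells and 100% = excess unlabeled TNYL-RAW peptide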
ERb SRC1 inh: ER-beta (human) coactivator binding inhibition | Q92731 | TR-FRET ER-beta LBD / SRC1-Cy5 peptide binding; receptor agonist-loaded with 1 µM estradiol | inhibition, % at 25.6 µM | 86,000 tested, 1.3% active;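 active = compounds whose percent inhibition of the receptor-coactivator binding signal exceeds about 50% in the single-dose screen, limit read from the data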;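 note: 0% = receptor plus peptide wells without compound and 100% = peptide-only wells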
An asterisk follows results filed as active; nt = no result shown; ! = a repeat was not active; [ ] = another dose, or the depositor's remark.

SMILES	ERa SRC1 inh	ERa SRC1 pot	MT1-MMP txn act	Calb biofilm kill	EphB4 antag	ERb SRC1 inh
CC1CCN(Cc2nc3c(c(=O)n(C)c(=O)n3C)n2CCN2CCOCC2)CC1	-1	83	1	-4	nt	-5
CCCC(=O)Nc1nc2c(OC)ccc(OC)c2s1	2	88	1	-3	-2	-15
CCC(C)(C)n1nnnc1C(c1cc2ccc(OC)cc2[nH]c1=O)N1CCc2ccccc21 (stereo not drawn)	19	256*	1.2	-2	5	6
COC(=O)c1ccc(C(NC(=O)OCc2ccccc2)/C(F)=C/[C@@H](C)C(=O)NCc2cccnc2)cc1 (stereo partly drawn)	nt	nt	1.2	nt	nt	nt
COC(=O)[C@@]1(Cc2ccc(F)cc2)[C@H]2c3cc(C(=O)N4CCCC4)n(Cc4c(CO)[nH]cc(C)c4=O)c3C[C@H]2CN1C(=O)c1ccccc1	nt	nt	1.2	nt	nt	nt
Cc1ccc(N(CC2=NCCN2)c2cccc(O)c2)cc1	-4	94	1.2	7	-6	70*!
COc1ccc(C(=O)NCc2ccccn2)cc1	16	95	1.2	5	-3	24
COCC(=O)Nc1nc2ccc(S(C)(=O)=O)cc2s1	-1	119	1.4	4	1	-10
CC1(C)Cc2nc3sc4c(SCC(=O)NCc5ccco5)ncnc4c3cc2CO1	26	289*[fluorescence artefact?]	0.8	9	-3	40
CN(CC(=O)NCCN1CCN(Cc2ccccc2)CC1)S(=O)(=O)c1cccc2nsnc12	4	764*[fluorescence artefact?]	1.4	-1	-2	5
Nc1nc(-c2ccco2)cs1	-4	79	1.4	3	-8	4
CCCOc1ccccc1NC(=O)c1ccc(N)cc1	-6	104	1.2	1	1	-8
CCOC(=O)C1=C(C)NC(=O)NC1c1ccco1 (stereo not drawn)	48	61	1.3	4	nt	66*
O=C(Nc1nc(-c2cccs2)cs1)c1ccc(S(=O)(=O)N2CCCCC2)cc1	-2	235*	1.1	13	1	-4
COC(=O)[C@@]1(Cc2ccccc2)[C@H]2c3cc(C(=O)N4CCCC4)n(Cc4nc5ccccc5[nH]4)c3C[C@H]2CN1C(=O)c1ccccc1	nt	nt	1.2	nt	nt	nt
Cc1cc(C(=O)OCC(=O)c2ccc(Br)s2)c(C)o1	14	95	1.4	6	-6	10
CCN(CC)S(=O)(=O)c1ccc(Nc2nc3ccccc3n3nnnc23)cc1	85*[fluorescence artefact?]	78	1.6	5	nt	37
CSc1nc2ccc3nc(NC(=O)c4ccc(Cl)s4)sc3c2s1	59*[fluorescence artefact?]	88	nt	3	-5	35
CCN(CC)C(=O)c1ccc(CS(=O)(=O)c2ccc(OC)cc2)o1	-2	100	nt	5	-10	6
CCCc1cc(NCCN2CCOCC2)n2c(nc3ccccc32)c1C#N	-3	120	1.2	8	nt	7
CCCCOc1ccc(C(=O)NCc2ccccn2)cc1	-37	623*[fluorescence artefact?]	1.3	2	8	-15
O=C(CSc1nnnn1-c1ccccc1)NC(=O)NCc1ccco1	nt	nt	nt	nt	7	nt
COc1ccc2c(C)cc(SCC(=O)c3ccc4c(c3)OCO4)nc2c1	16	300*[fluorescence artefact?]	1.3	4	2	12
O=C(NC1CCCCC1)c1noc2c1CCCCC2	50*[fluorescence artefact?]	72	1.2	0	nt	61*[fluorescence artefact?]
O=C(Nc1nc(-c2ccccn2)cs1)c1ccc(Cl)s1	-3	93	nt	4	nt	-5
SMILES	ERa SRC1 inh	ERa SRC1 pot	MT1-MMP txn act	Calb biofilm kill	EphB4 antag	ERb SRC1 inh
O=C(OCc1cccc2ccccc12)c1ccc2c(=O)[nH]c(CN3CCOCC3)nc2c1	-1	142	1.1	3	-4	0
COCc1cc(=O)[nH]c2cc(NC(=O)C3CC3)c(C)cc12	nt	nt	nt	nt	-6	nt
CC(C)C(=O)Nc1ccc(C(=O)NC2CCSC2=O)cc1 (stereo not drawn)	15	204*	1.2	6	6	8
COC(=O)c1ccc(CC(=O)c2c(C)cc(O)cc2O)o1	35	75	1.1	1	-1	52*
Cc1ccc(C)c(NC(=O)Cn2nc(C)c3ccccc3c2=O)c1	18	296*[fluorescence artefact?]	1	10	nt	3
O=C(NCc1ccccc1)c1ccc(/C=N/O)nc1	-4	130	1.1	4	nt	-10

Compound activity as filed in PubChem.
